# In the supplement of paper PMC8728848:
# The sample as a whole holds a higher share of the strongest signals than the screen did.
# B1: IDGF2 (Drosophila melanogaster), Q9V3D4 (protein)
# chain: MKAWIWFTFVACLFAASTEAASNLVCYYDSSSYTREGLGKLLNPDLEIALQFCSHLVYGYAGLRGENLQAYSMNENLDIYKHQFSEVTSLKRKYPHLKVLLSVGGDHDIDPDHPNKYIDLLEGEKVRQIGFIRSAYDLVKTYGFDGLDLAYQFPKNKPRKVHGDLGLAWKSIKKLFTGDFIVDPHAALHKEQFTALVRDVKDSLRADGFLLSLTVLPNVNSTWYFDIPALNGLVDFVNLATFDFLTPARNPEEADYSAPIYHPDGSKDRLAHLNADFQVEYWLSQGFPSNKINLGVATYGNAWKLTKDSGLEGVPVVPETSGPAPEGFQSQKPGLLSYAEICGKLSNPQNQFLKGNESPLRRVSDPTKRFGGIAYRPVDGQITEGIWVSYDDPDSASNKAAYARVKNLGGVALFDLSYDDFRGQCSGDKYPILRAIKYRLHHHHHH
# How the values were obtained:
# Test in all cases: glycan array binding signal (z-score within array); higher = stronger binding
# Conditions in all cases: glycan notation: IUPAC condensed, linker removed
# [1] = biological target: Fuc(a1-2)Gal(b1-3)[Fuc(a1-4)]GlcNAc
# How it was run: (§1)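 Glycan array data came from 3228 arrays in the Consortium for Functional Glycomics database, and only arrays with an available protein sequence were kept. Glycan names were put into IUPAC-condensed notation, and columns mapping to the same glycan were averaged. The binding signal is a within-array Z-score, averaged across arrays of one protein sequence run at different concentrations or buffers and across linkers. A negative Z-score can be read as non-binding.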
# [2] = biological target: Fuc(a1-2)Gal(b1-4)GlcNAc(b1-3)Gal(b1-4)GlcNAc
# How it was run: as §1
# [3] = biological target: Fuc(a1-2)Gal6S(b1-4)GlcNAc
# How it was run: as §1
# [4] = biological target: Fuc(a1-2)[Gal(a1-3)]Gal(b1-3)GlcNAc
# How it was run: as §1
# [5] = biological target: Fuc(a1-2)[Gal(a1-3)]Gal(b1-4)Glc
# How it was run: as §1
# [6] = biological target: Fuc(a1-2)[Gal(a1-3)]Gal(b1-4)GlcNAc
# How it was run: as §1
# [7] = biological target: Fuc(a1-3)[Gal(b1-4)]Glc6S
# How it was run: as §1
# [8] = biological target: Fuc(a1-3)[Gal(b1-4)]GlcNAc(b1-3)Gal(b1-3)[Fuc(a1-4)]GlcNAc
# How it was run: as §1
# [9] = biological target: Fuc(a1-3)[Gal(b1-4)]GlcNAc(b1-4)Gal(b1-4)[Fuc(a1-3)]GlcNAc(b1-4)Gal(b1-4)[Fuc(a1-3)]GlcNAc
# How it was run: as §1
# [10] = biological target: Gal(a1-3)Gal(b1-4)[Fuc(a1-3)]GalNAc
# How it was run: as §1
# [11] = biological target: Gal(a1-3)[Gal(a1-4)]Gal(b1-4)GlcNAc
# How it was run: as §1
# [12] = biological target: Gal(a1-4)Gal(b1-4)Gal
# How it was run: as §1
# [13] = biological target: Gal(a1-4)Gal(b1-4)GalNAc
# How it was run: as §1
# [14] = biological target: Gal(b1-3)Gal
# How it was run: as §1
# [15] = biological target: Gal(b1-3)[Fuc(a1-4)]GlcNAc(b1-3)Gal(b1-4)GlcNAc
# How it was run: as §1
# [16] = biological target: Gal(b1-4)GlcNAc(b1-3)Gal(b1-4)GlcNAc
# How it was run: as §1
# [17] = biological target: Gal3S(b1-3)[Fuc(a1-4)]GlcNAc
# How it was run: as §1
# [18] = biological target: GalNAc(a1-3)GalNAc
# How it was run: as §1
# [19] = biological target: GlcNAc(b1-2)Man(a1-3)[GlcNAc(b1-2)Man(a1-6)]Man(b1-4)GlcNAc(b1-4)GlcNAc
# How it was run: as §1
# [20] = biological target: GlcNAc(b1-3)Gal
# How it was run: as §1
# [21] = biological target: GlcNAc(b1-3)GalNAc
# How it was run: as §1
# [22] = biological target: GlcNAc(b1-6)GalNAc
# How it was run: as §1
# [23] = biological target: Man(a1-2)Man(a1-3)Man
# How it was run: as §1
# [24] = biological target: Neu5Ac(a2-3)Gal(b1-4)GlcNAc(b1-3)Gal(b1-4)GlcNAc
# How it was run: as §1
# [25] = biological target: Neu5Ac(a2-3)Gal(b1-4)[Fuc(a1-3)]GlcNAc(b1-3)Gal
# How it was run: as §1
# [26] = biological target: Neu5Ac(a2-3)Gal(b1-4)[Fuc(a1-3)]GlcNAc(b1-3)Gal(b1-4)GlcNAc
# How it was run: as §1
# [27] = biological target: Neu5Ac(a2-3)Gal6S(b1-4)GlcNAc
# How it was run: as §1
# [28] = biological target: Neu5Ac(a2-8)Neu5Ac(a2-3)[GalNAc(b1-4)]Gal(b1-4)Glc
# How it was run: as §1
# [29] = biological target: Neu5Gc(a2-6)Gal(b1-4)GlcNAc
# How it was run: as §1
binder,measurement,setting,value
B1,glycan array binding signal (z-score),[1],-0.463
same,glycan array binding signal (z-score),[2],-0.26
same,glycan array binding signal (z-score),[3],-0.274
same,glycan array binding signal (z-score),[4],8.27
same,glycan array binding signal (z-score),[5],6.99
same,glycan array binding signal (z-score),[6],7.65
same,glycan array binding signal (z-score),[7],0.706
same,glycan array binding signal (z-score),[8],0.936
same,glycan array binding signal (z-score),[9],-0.319
same,glycan array binding signal (z-score),[10],-0.365
same,glycan array binding signal (z-score),[11],-0.273
same,glycan array binding signal (z-score),[12],-0.196
same,glycan array binding signal (z-score),[13],-0.481
same,glycan array binding signal (z-score),[14],0.071
same,glycan array binding signal (z-score),[15],0.056
same,glycan array binding signal (z-score),[16],-0.325
same,glycan array binding signal (z-score),[17],0.072
same,glycan array binding signal (z-score),[18],-0.398
same,glycan array binding signal (z-score),[19],-0.223
same,glycan array binding signal (z-score),[20],0.066
same,glycan array binding signal (z-score),[21],0.032
same,glycan array binding signal (z-score),[22],-0.197
same,glycan array binding signal (z-score),[23],-0.128
same,glycan array binding signal (z-score),[24],-0.3
same,glycan array binding signal (z-score),[25],0.239
same,glycan array binding signal (z-score),[26],0.148
same,glycan array binding signal (z-score),[27],-0.073
same,glycan array binding signal (z-score),[28],-0.271
same,glycan array binding signal (z-score),[29],0.622
